DAX1 StAR inh: DAX1 (NR0B1) inhibition, primary screen; 370,000 compounds, 1.1% hits; inhibition, % at 6.8 µM; HEK293T StAR-luciferase reporter, SF-1/DAX-1 repression relief;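 active = inhibition above the mean over all tested compounds plus 3 SD, cut at about 3.6% in these data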;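 also: 0% = DAX-1 cells with DMSO and 100% = cells lacking DAX-1 with DMSO; higher inhibition means more luminescence from relief of DAX-1 repression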
esBAF inh: SWI/SNF esBAF complex inhibition. 350,000 compounds, 2% hits. mouse ES cells, Bmi1-luciferase knock-in reporter, 24 h; 100% = twice the neutral-well signal. reporter increase, % at 12.5 µM; in the data active = activation above about 40%; inconclusive = no clear call, values can overlap the other calls;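 also: 0% = median of the plate's neutral control wells and 100% = double that signal; a rise in the Bmi1 reporter signal indicates esBAF inhibition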
hgDAF12 agonist: activates the H. glycines DAF-12 receptor ligand-binding domain. HEK293 GAL4-hgDAF12 UAS-luciferase reporter, agonist luminescence; normalized to butyrate control. 370,000 compounds, 1.8% hits. activation, % at 6.8 µM;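 active = activation above a cutoff set at the mean of all screened compounds plus 3 SD, cut at about 10% in these data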;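 also: 0% = DMSO wells and 100% = sodium butyrate wells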
Wnt bcat act: activates Wnt/beta-catenin signaling in a reporter cell assay; 300,000 compounds, 1.2% hits; activation, % at 9.35 µM; AID 743398; activator, plate reader; in the data active = activation above about 30%, passing the limit was not always enough; inconclusive = no clear call, values can overlap the other calls;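 also: 0% = neutral control wells and 100% = positive control wells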
ssDAF-12 act: activators of S. stercoralis DAF-12 nuclear receptor. HEK293 ssDAF-12/GRIP1 lit1-tk-luc reporter, luminescence; % of 3 µM dafachronic acid response. activation, % at 6.8 µM. 370,000 compounds, 1% hits;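 active = activation above the mean over all tested compounds plus 3 SD, cut at about 0.9% in these data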;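 also: 0% = DMSO-only wells and 100% = 3 µM delta7-dafachronic acid wells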
hcDAF-12 act: activates DAF-12 receptor from parasite H. contortus. activation, % at 6.8 µM. HEK293 hcDAF-12 lit1-tk-luc reporter, luminescence; 0% DMSO, 100% Δ7-dafachronic acid. 370,000 compounds, 1.4% hits. AID 652067;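 active = activation above the mean of all tested compounds plus 3 SD, cut at about 5.5% in these data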;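 also: 100% = response to 3 µM Δ7-dafachronic acid high control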
DAX1 inh confirm: confirmation of human DAX1 (NR0B1) inhibitors; 2,400 compounds, 87% hits; shares compounds with DAX1 StAR inh; inhibition, % at 6.8 µM; HEK293T StAR-promoter luciferase reporter, SF-1/DAX-1 repression; AID 652134;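 active = inhibition above the average of every tested compound plus 3 SD, cut at about 3.8% in these data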;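 also: 0% = DAX-1 cells with DMSO and 100% = no DAX-1 control cells with DMSO; active compounds raise luminescence by relieving repression of the StAR reporter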
Target sequence (P51843 whole entry, looked up): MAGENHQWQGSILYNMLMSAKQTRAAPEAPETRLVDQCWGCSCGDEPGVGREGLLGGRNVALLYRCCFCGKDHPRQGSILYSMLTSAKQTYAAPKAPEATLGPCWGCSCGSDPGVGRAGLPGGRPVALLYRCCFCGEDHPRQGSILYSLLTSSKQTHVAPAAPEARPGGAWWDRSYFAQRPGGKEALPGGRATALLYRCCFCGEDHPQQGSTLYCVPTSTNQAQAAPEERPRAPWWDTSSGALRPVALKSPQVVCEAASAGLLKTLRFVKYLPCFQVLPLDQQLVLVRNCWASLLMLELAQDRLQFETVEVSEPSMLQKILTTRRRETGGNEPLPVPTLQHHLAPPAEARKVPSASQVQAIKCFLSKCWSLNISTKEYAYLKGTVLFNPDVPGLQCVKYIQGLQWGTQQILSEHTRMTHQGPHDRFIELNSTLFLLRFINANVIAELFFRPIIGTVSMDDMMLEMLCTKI
SF1 AF2mut Luc: counter-screen for DAX1 inhibitors: nonselective inhibitors with SF-1 AF2 mutant. shares compounds with DAX1 StAR inh. inhibition, % at 6.8 µM. 2,400 compounds, 78% hits. HEK293 StAR-luciferase, luminescence;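 active = inhibition above the mean of all tested compounds plus 3 SD, cut at about 3% in these data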;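 also: 0% = DAX-1 transfected cells with DMSO and 100% = cells without DAX-1 with DMSO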
* hit, by the source's call; ? = inconclusive; / = no result given. Only some compounds are listed: those with a hit (about 4.2% of all), similar ones and a draw of the others.

SMILES | DAX1 StAR inh | esBAF inh | hgDAF12 agonist | Wnt bcat act | ssDAF-12 act | hcDAF-12 act | DAX1 inh confirm | SF1 AF2mut Luc
O=C(Nc1ccc2oc(-c3cccc4ccccc34)nc2c1)c1ncn[nH]1 | 1 | 32 | 1 | / | -2 | -1 | / | /
CC(C)NC(=O)N(C)C[C@H]1Oc2c(NC(=O)C3CCCCC3)cccc2C(=O)N([C@@H](C)CO)C[C@@H]1C | / | -4 | / | / | / | / | / | /
O=C(Nc1cc(Cl)cc(Cl)c1)N[C@H]1CC[C@@H](CCNS(=O)(=O)c2cccc(F)c2)O[C@@H]1CO | / | 4 | / | / | / | / | / | /
C/C(=N\NC(=O)c1ccc(O)cc1)c1ccc(NC(=O)Cc2ccccc2)cc1 | 5.5* | / | 12* | 18 | 0 | 2 | 3 | 1
COc1ccc(NC(=O)NC2CCCCCCC2)cc1 | 12* | 53* | 13* | 6 | 0.9* | 5.8* | 10* | 5.8*
CC(=O)Nc1ccc(C(C)=NNC(=O)C2CCCC2)cc1 | 4.6* | -1 | 3 | -2 | 0 | 1 | -2 | -1
C[C@@H]1CN([C@H](C)CO)C(=O)Cc2cc(NS(=O)(=O)c3ccc(F)cc3)ccc2O[C@H]1CN(C)C(=O)Nc1ccc(C(F)(F)F)cc1 | / | -1 | / | / | / | / | / | /
Cc1cccc(OCCCC(=O)Nc2nccs2)c1C | 0 | 20 | 2 | 15 | -1 | -1 | / | /
COC(=O)[C@]12CCCCC=C1N(CCc1ccc(OC)c(OC)c1)C(=O)[C@H](CC(=O)NCc1cccc3ccccc13)C2 | 4.6* | / | 0 | -5 | -1 | -1 | 3 | 6.3*
c1ccc(CNc2ccc3ccccc3n2)nc1 | 7.9* | -24 | 15* | 10 | 1.0* | 8.0* | 12* | 8.2*
O=C(O)c1ccc(CSc2nnc(-c3ccccc3Cl)n2-c2ccccc2)cc1 | 0 | 0 | -4 | -2 | 0 | -2 | / | /
CC(C)Oc1ccc(C(=O)Nc2nnc(SCC(=O)N3CCOCC3)s2)cc1 | 5.2* | / | 11* | -1 | 0 | 5 | 8.7* | 2
Cc1ccc(C(c2cc(Cl)c3cccnc3c2O)N2CCN(C)CC2)cc1 (configuration not stated) | / | -1 | / | / | / | / | / | /
O=C(OCCn1c(=S)sc2ccccc21)c1ccccc1 | 6.7* | / | 7 | 9 | 0 | 2 | 9.1* | 7.1*
Cc1ccc(Cc2c(-c3ccc(Cl)cc3)nc3cc(C)ccn23)cc1 | 7.2* | 34 | 7 | 11 | 0 | 4 | 3 | 0
O=C(CCNC(=O)c1ccc(Cl)cc1)Nc1ccc(F)cc1F | -1 | / | 0 | -1 | -1 | 0 | / | /
Cc1cc(C)c(NC(=O)Nc2ccc3c(c2)OCO3)c(C)c1 | 4.7* | 14 | 4 | 13 | 0 | 2 | 2 | 3.4*
NNC(=O)c1cccc(COc2cccc(Br)c2)c1 | 0 | 36 | 10 | / | -1 | 0 | / | /
Cc1cccc(-n2ncc3c(NCCCN4CCCC4=O)ncnc32)c1 | 1 | / | 3 | 29 | 0 | 1 | / | /
Cc1c(CCNC=O)cc(C)c2c3c(oc12)CCCC3 | 4.9* | ? | 7 | 24 | 0 | 1 | 6.5* | 5.8*
O=C(NNC(=S)Nc1ccccc1Cl)c1ccccc1Cl | 11* | 53* | 10 | 26 | 0 | 5 | 11* | 6.7*
CCN(CC)CCN(C(=O)c1ccc(C(=O)c2ccccc2)cc1)c1nc2cc3c(cc2s1)OCO3 | 2 | 11 | 3 | 1 | -1 | -1 | / | /
C[C@@H]1CN([C@H](C)CO)C(=O)Cc2cc(NC(=O)Cn3cnnn3)ccc2O[C@@H]1CN(C)C(=O)Nc1cccc2ccccc12 | / | 0 | / | / | / | / | / | /
CCC(=O)Nc1ccc2c(c1)OC[C@H](C)N(C(=O)c1cnccn1)C[C@H](C)[C@H](OC)CN(C)C2=O | / | 0 | / | / | / | / | / | /
COc1ccc(N2CCN(C(=O)c3cc(=O)[nH]c4ccccc34)CC2)cc1 | -1 | -3 | 0 | -2 | -1 | 0 | / | /
O=C(Nc1ccc(F)c(Cl)c1)c1csc([C@@H]2O[C@H](CO)[C@H](O)[C@H](O)[C@H]2O)n1 | -1 | -5 | 3 | 1 | -2 | -1 | / | /

Compound activity from PubChem.
